# Results taken from PubChem BioAssay AID1508602 (The Scripps Research Institute Molecular Screening Center, 2020).
# “And” between values parts separate entries of the source, which are not always exact repeats. Identical values can stand only once. The campaign covered roughly 650,000 compounds. About 6,800 (1%) were called active. Cut-off read from the data, not from the text of the source: active = activation above about 4.9%; inactive = the rest. The full list was thinned out, with actives kept by preference. More than one record can exist for a structure, and the calls need not agree.
# Biological target: G-protein coupled receptor 151 (Homo sapiens) (UniProt Q8TDV0)
# Experiment: activators of human GPR151, primary screen, cell-based, PathHunter beta-arrestin, luminescence (AID 1508602);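 note: 0% = median of compound wells and 100% = cells with positive control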
# Details: PathHunter beta-arrestin GPR151 cells, at 11.2 µM, stronger effect = higher value
# Sequence of G-protein coupled receptor 151 (Homo sapiens) (Q8TDV0 whole entry, looked up): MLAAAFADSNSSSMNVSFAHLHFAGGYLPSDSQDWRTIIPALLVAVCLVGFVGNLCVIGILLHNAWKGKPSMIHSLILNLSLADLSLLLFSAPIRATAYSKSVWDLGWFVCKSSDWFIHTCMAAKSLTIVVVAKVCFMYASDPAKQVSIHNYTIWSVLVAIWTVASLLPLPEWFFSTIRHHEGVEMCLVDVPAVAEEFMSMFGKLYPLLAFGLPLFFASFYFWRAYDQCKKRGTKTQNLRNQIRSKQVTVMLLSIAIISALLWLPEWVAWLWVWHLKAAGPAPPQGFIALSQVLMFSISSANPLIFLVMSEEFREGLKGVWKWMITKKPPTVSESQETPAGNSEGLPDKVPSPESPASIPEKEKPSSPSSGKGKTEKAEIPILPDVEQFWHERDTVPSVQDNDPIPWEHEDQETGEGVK
row,SMILES,activation
1,CCOC(=O)C(C(=O)c1ccccc1)C1(O)C(=O)c2ccccc2C1=O (stereo not given),6.04% (active)
2,c1ccc(-c2ccccc2OCCCCNCCN2CCOCC2)cc1,0.194% (inactive)
3,O=C(Cn1nnc2ccccc21)N/N=C/c1cccnc1,0.99% (inactive)
4,Cn1c(=NC(=O)CN2C(=O)CCC2=O)sc2cc([N+](=O)[O-])ccc21,1.44% (inactive)
5,Cc1nc([N+](=O)[O-])cn1CC(=O)C12CC3CC(CC(C3)C1)C2,0.332% (inactive)
6,O=C(N1CCCCCC1)C12CC3CC(CC(C3)C1)C2,0.202% (inactive)
7,Cn1c(=O)cc(OCC(=O)NCCN2CCOCC2)c2ccccc21,-0.103% (inactive)
8,Cc1ccc(C(=O)NCC(=O)OCC(=O)Nc2cccc(Cl)c2)s1,0.82% (inactive)
9,Cc1cc(S(=O)(=O)n2cc(-c3cccc(F)c3)c(N)n2)ccc1F,0.532% (inactive)
10,O=C(CCC1=NS(=O)(=O)c2ccccc2N1)N1CCN(c2ccccc2)CC1,0.684% (inactive)
11,COc1cc(-c2coc3cc(O[C@@H]4O[C@H](CO)[C@@H](O)[C@H](O)[C@H]4O)c(OC)c(O)c3c2=O)cc(O)c1OC,8.99% (active)
12,CCN1CCN(Cc2cc([N+](=O)[O-])ccc2O)CC1,-0.921% (inactive)
13,CC(C)(C)C1(O)CC(=O)C(=O)NN1c1ccccc1 (stereo not given),-0.103% (inactive)
14,O=C(Cn1c(NCCO)nc2ccccc21)c1ccc(Cl)cc1Cl,7.58% (active)
15,CC(=O)OCC#CCSc1nc2ccccc2o1,-0.909% (inactive)
16,COCCNC(=O)CSc1nccn1Cc1ccco1,4.92% (active)
17,CN1CCN(C(=O)c2ccc(-c3nc(NCc4ccccc4)c4ncn(Cc5ccc(C(F)(F)F)cc5)c4n3)cc2)CC1,0.228% (inactive)
18,CC(C)CC(=O)Nc1ccc(NC(=O)CC(C)C)c(Cl)c1,0.466% (inactive)
19,CC(=O)Nc1cccc(-c2csc(C)n2)c1,-0.0322% (inactive)
20,O=C(Nc1cccc(Oc2ccc(C(=O)O)c(C(=O)O)c2)c1)c1cccs1,-1.23% (inactive)
21,C[C@H]1Cc2c(COc3ccccc3)nc3c(c2CO1)CN(C(=O)NCc1ccco1)CC3,8.56% (active)
22,CC1(c2ccccc2NC(=O)c2ccc([N+](=O)[O-])cc2)CC1,6.15% (active)
23,CCOC(=O)c1cccc(NC(=O)CCCOc2ccc(OC)cc2)c1,5.63% (active)

row,SMILES,activation
1,Cc1[nH]c2ccccc2c1/C=N/NC(=O)/C(=C/c1ccccc1O)NC(=O)c1ccccc1,-5.34% (inactive)
2,COc1ccccc1NC(=O)c1sc2ncn(Cc3cccc(Br)c3)c(=O)c2c1C,-1.06% (inactive)
3,C=CCn1c(=O)c2ccc(C(=O)NCc3ccc4c(c3)OCO4)cc2n(CC(N)=O)c1=O,10.5% (active)
4,O=C(Cc1coc2ccc3ccccc3c12)NCc1cccnc1,1.97% (inactive)
5,COc1ccccc1C1N=C(c2ccc(C)cc2)CC(c2cc(Cl)ccc2O)N1 (stereo not given),1.39% (inactive)
6,OCCC1CN(Cc2cccc(F)c2)CCN1C1CCCC1 (stereo not given),1% (inactive)
7,COc1ccc(CC2(CCC(=O)NCCCn3ccnc3)CCC(=O)N2)c(F)c1 (stereo not given),-0.719% (inactive)
8,COc1ccc(OCCCC(=O)Nc2ccccc2)cc1,-0.655% (inactive)
9,Cc1nc(CNCc2ccc(OCC(O)CN(C)Cc3ccccc3)cc2)n[nH]1 (stereo not given),0.224% (inactive)
10,COc1ccc([N+](=O)[O-])cc1NC(=O)C1CC(Cl)=CCC1C(=O)O (stereo not given),6.77% (active)
11,COC(=O)C1(C)NC(c2ccc(C)cc2)C2C(=O)N(c3ccc(C)cc3)C(=O)C21 (stereo not given),-0.33% (inactive)
12,COc1cccc(-c2nc3nc(C)c(CCC(=O)NC4CCCC4)c(C)n3n2)c1,0.324% (inactive)
13,O=C(N/N=C\c1ccc(I)o1)c1ccc(Br)cc1,1.14% (inactive)
14,CCOC(=O)C1=C(c2ccccc2)S/C(=C2/C(=S)C(C)(C)N(C(C)=O)c3cc(C)c(C)cc32)S1,1.9% (inactive)
15,CC(C)(C)S(=O)(=O)Nc1nccnc1-c1ccc2c(c1)OCO2,-0.466% (inactive)
16,Cc1ccc(N=Cc2c(O)[nH]c(=S)[nH]c2=O)cc1C,0.392% (inactive)
17,Cc1ccc(C2=CC(c3ccccc3F)n3nnnc3N2)cc1 (stereo not given),0.122% (inactive)
18,CCOc1ccccc1NC(=O)CCc1nc(-c2ccc(OC)c(OC)c2)no1,-1.02% (inactive)
19,O=C(COc1ccc([N+](=O)[O-])cc1)Nc1cccc(Br)c1,0.574% (inactive)
20,Cc1ccc(N2NC3(CCCCC3)NC2=S)cc1C,1.89% (inactive)
21,O=C(C1CC1)N1CC[C@H]2[C@H](CCCN2C/C=C/c2ccco2)C1,0.174% (inactive)
22,CC(C)(C)C1(O)CCN2C[C@H]3c4ccccc4CCc4cccc(c43)[C@@H]2C1 (stereo not given in full),7.83% (active) and 3.25% (inactive)
